From ChEMBL document CHEMBL3433997, “St. Jude Leishmania screening dataset” (2016) come the findings set out here.

Type in all cases: functional
The target of assay [1] is Solute carrier family 2, facilitated glucose transporter member 1 (Homo sapiens) (UniProt P11166). In words: ST_JUDE_LEISH: Cytotoxicity at 2uM final concentration against transgenic Leishmania Mexicana promastigotes LmGLUT1 that are glucose transport deficient and complemented with the human glucose transporter GLUT1. Activity is measured by DNA content using SYBR green in vitro.

The target in assay [2] is Hexose transporter 1 (Plasmodium falciparum) (UniProt O97467). The experiment in a line: ST_JUDE_LEISH: Cytotoxicity at 2uM final concentration against transgenic Leishmania Mexicana promastigotes LmPfHT that are glucose transport deficient and complemented with the Plasmodium falciparum hexose transporter. Activity is measured by DNA content using SYBR green in vitro.

Assay [3] concerns the target Glucose transporter (Leishmania mexicana) (UniProt O61059). In words: ST_JUDE_LEISH: Cytotoxicity at 2uM final concentration against transgenic Leishmania Mexicana promastigotes LmGT2 that are glucose transport deficient and complemented with the L. Mexicana glucose transporter 2. Activity is measured by DNA content using SYBR green in vitro.

Chain of Solute carrier family 2, facilitated glucose transporter member 1 (Homo sapiens) (P11166 whole entry): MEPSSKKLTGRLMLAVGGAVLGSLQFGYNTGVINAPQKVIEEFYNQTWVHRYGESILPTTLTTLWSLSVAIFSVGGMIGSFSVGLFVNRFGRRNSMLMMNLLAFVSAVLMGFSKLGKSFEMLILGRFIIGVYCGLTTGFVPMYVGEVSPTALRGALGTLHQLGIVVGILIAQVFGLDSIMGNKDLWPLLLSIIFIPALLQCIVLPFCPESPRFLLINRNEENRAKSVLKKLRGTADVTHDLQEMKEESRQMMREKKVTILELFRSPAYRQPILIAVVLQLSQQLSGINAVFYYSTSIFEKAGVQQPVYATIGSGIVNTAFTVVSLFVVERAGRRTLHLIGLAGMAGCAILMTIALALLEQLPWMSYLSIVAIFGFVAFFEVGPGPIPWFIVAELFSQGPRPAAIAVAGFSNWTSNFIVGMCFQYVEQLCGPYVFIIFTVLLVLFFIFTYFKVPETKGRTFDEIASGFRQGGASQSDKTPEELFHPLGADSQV

Turning to `Cc1noc(C)c1-c1cccc(CNCc2ccc(-c3ccc(-c4nc5cc(C(F)(F)F)ccc5[nH]4)cc3)cc2)c1`, the inhibition in assay [1] is 5.36%; in assay [2] it was 4.54%; in assay [3], 4.2%.

As to `O=C(/C=C/c1ccc(Cl)c(Cl)c1)NCCCCCN1CC[C@H](NC(=O)/C=C/c2ccccc2)C1`, the values for the inhibition in assay [1], in assay [2] and in assay [3] were 0.76%, 0.86% and -0.08%, respectively.

Turning to `CC(C)(CNC(=O)[C@@H]1CCCN(CCOc2ccc(Cl)cc2)C1)c1nc(-c2ccc(Cl)c(O)c2)c(-c2ccncc2)[nH]1`, the inhibition in assay [1] is -1.34%; in assay [2], 2.16%; in assay [3], 0.11%.

As to `O=C(c1ccc(Cl)cc1)N1CCOC(CCN2CCC(c3ccccc3)CC2)(c2ccc(Cl)c(Cl)c2)C1` (stereo not drawn), the inhibition in assay [1] is 0.85%; in assay [2] it was -0.89%; in assay [3] it was -0.89%.

On to `N#Cc1ccc(NC(=O)c2ccc(Cc3ccc4c(c3)CCN(C3CCC3)CC4)cn2)cc1`, for which the inhibition came to 9.64% in assay [1], 10.6% in assay [2] and 10.4% in assay [3].

Regarding `c1ccc(C2CCC(N3CCC(N4CCN(c5ccccc5)CC4)CC3)CC2)cc1` (stereo not drawn), the inhibition in assay [1] is 5.35%; in assay [2], 7.92%; in assay [3], 8.3%.

Take `CC(C)(C)c1ccc(CN2CCC(NC(=O)c3ccc(-c4ccccc4Cl)s3)CC2)cc1`: the inhibition in assay [1] came to 10.1%; in assay [2], 7.04%; in assay [3] it was 3.18%.

As to `O=C(NC1CCN(Cc2ccsc2)CC1)c1ccc(-c2cccc(C(F)(F)F)c2)s1`, the figures for the inhibition in assay [1], in assay [2] and in assay [3] were 8.18%, 9.07% and 0.59%, respectively.

In the case of `CC(C)Cc1nc(N)nc(N)c1-c1ccc(Cl)cc1`, the inhibition in assay [1] worked out at 6.51%; in assay [2], 5.64%; in assay [3], 5.17%.

For the compound `CCOC(=O)c1[nH]c2ccc(F)cc2c1NC(=O)CN1CCN(c2cccc(C(F)(F)F)c2)CC1`, the inhibition was 0.03% in assay [1], 0.43% in assay [2] and -2.97% in assay [3].

For the compound `Cc1cccc2nc(-c3cccc(-c4ccc(NC(=O)c5ccncc5)cc4)c3)[nH]c12`, the inhibition in assay [1] was determined as 2.81%; in assay [2], 2.24%; in assay [3], 2%.

The inhibition is the drop in the measured response relative to a control, in per cent.
